Here are results for 24 molecules from ChEMBL document CHEMBL5308504, “Tm Shift (DSF) assay results for EUbOPEN Chemogenomics Library” (2023).

Common to all, as to settings: Compound concentration 20.0 uM, Protein concentration 2.0 uM, Result type QC Liability
Assay [1] concerns the target Tyrosine-protein kinase ABL1 (Homo sapiens) (UniProt P00519).
Assay [2] addresses Cyclin-dependent kinase 2 (Homo sapiens) (UniProt P24941).
The target in assay [3] is Casein kinase I isoform delta (Homo sapiens) (UniProt P48730).
Casein kinase I isoform delta (Homo sapiens), sequence (P48730 whole entry, looked up, canonical isoform): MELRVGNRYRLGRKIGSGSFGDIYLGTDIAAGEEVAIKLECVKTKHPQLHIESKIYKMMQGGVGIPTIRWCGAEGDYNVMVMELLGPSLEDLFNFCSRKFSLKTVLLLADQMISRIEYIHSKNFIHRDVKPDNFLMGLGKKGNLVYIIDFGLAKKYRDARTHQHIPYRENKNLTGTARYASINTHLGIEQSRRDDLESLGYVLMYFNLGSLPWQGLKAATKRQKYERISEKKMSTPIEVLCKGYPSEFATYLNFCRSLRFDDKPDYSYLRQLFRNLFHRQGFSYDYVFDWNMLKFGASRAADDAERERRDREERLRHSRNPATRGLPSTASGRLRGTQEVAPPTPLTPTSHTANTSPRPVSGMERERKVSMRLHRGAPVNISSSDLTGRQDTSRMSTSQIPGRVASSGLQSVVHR
Assay [4] deals with Glycogen synthase kinase-3 beta (Homo sapiens) (UniProt P49841).
Glycogen synthase kinase-3 beta (Homo sapiens), sequence (P49841 whole entry, looked up): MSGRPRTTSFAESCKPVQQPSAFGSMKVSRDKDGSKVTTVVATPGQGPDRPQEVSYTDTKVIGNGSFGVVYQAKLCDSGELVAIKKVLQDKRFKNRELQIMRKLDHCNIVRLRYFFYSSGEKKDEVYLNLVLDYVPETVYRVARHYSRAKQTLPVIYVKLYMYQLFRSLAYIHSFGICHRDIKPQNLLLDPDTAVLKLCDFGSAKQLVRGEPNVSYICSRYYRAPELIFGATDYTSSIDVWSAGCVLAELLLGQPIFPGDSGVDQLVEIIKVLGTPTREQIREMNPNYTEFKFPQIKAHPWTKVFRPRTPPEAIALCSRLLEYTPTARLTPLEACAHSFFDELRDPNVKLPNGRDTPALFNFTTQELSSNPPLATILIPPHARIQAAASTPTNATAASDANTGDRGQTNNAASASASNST
Assay [5] concerns the target Mitogen-activated protein kinase 1 (Homo sapiens) (UniProt P28482).
For assay [6], the target named is T1, Aurora kinase A (Homo sapiens) (UniProt O14965).
T1 sequence (whole entry): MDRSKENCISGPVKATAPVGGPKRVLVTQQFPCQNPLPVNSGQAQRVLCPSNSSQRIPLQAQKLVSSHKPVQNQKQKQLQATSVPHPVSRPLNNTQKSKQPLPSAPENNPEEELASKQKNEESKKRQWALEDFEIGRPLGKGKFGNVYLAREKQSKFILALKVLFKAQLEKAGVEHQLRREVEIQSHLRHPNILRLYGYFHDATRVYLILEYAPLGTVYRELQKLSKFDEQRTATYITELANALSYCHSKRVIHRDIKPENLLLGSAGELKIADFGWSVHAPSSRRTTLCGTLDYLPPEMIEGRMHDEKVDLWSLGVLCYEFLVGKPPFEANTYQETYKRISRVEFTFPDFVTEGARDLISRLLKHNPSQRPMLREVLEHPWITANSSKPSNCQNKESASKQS

Several values for one entry are separate records, joined by “and”; a condition that tells them apart may be missing. Equal values may be shown once.

Tyrosine-protein kinase ABL1 (Homo sapiens), sequence (P00519 whole entry): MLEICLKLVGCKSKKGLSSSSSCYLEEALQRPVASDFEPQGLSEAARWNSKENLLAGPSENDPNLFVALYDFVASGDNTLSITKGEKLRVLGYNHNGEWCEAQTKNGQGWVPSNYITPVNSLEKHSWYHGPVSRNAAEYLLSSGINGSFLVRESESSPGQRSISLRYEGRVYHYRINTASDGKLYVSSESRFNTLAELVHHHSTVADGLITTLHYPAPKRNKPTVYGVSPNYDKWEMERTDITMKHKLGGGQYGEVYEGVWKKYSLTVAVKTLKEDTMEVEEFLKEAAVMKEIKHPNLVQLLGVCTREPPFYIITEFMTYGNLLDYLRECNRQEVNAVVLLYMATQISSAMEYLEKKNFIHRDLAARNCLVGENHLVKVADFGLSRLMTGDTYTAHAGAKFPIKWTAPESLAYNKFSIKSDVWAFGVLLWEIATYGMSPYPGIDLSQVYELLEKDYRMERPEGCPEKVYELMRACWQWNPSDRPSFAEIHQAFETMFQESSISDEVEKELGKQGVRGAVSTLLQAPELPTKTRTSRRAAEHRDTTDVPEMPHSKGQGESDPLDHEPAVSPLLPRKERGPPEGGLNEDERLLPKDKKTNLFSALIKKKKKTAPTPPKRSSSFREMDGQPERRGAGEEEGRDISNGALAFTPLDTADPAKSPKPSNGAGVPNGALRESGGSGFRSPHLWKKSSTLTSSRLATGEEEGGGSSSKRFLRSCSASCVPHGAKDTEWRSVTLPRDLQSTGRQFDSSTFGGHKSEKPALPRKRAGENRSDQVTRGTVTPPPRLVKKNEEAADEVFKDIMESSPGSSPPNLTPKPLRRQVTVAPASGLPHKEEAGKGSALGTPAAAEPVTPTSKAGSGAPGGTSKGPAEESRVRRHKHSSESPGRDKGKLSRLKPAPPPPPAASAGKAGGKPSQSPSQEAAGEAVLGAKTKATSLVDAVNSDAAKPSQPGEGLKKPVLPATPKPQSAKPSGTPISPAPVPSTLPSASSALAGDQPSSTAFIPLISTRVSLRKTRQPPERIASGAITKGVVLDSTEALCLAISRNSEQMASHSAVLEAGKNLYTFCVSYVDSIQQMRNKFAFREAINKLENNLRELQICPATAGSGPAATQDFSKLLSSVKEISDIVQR
Mitogen-activated protein kinase 1 (Homo sapiens), sequence (P28482 whole entry): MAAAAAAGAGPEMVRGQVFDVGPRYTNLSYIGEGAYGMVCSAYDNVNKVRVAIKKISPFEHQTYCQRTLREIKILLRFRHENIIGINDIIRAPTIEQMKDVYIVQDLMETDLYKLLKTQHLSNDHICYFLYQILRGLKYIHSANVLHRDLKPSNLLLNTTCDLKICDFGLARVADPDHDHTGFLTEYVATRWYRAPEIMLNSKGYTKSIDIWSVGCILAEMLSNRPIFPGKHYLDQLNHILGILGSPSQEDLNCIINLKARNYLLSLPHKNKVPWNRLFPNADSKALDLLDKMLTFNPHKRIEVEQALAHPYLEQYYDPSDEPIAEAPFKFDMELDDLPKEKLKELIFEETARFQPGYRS

As for `CCNC(=O)c1ccc2c(c1)NC(=O)/C2=C(\Nc1ccc(CN(C)C)cc1)c1ccccc1`, the ΔTm in assay [1] is 3.61 °C and 1.55 °C; in assay [2] it was 0.83 °C and 0.42 °C; in assay [3], 0.37 °C and -0.02 °C; in assay [4] it was 0.19 °C and -0.61 °C; in assay [5] it was 0.2 °C and 0.17 °C; in assay [6] it was 1.4 °C and 0 °C.
In the case of `CN(C)CCCNc1ccnc(Nc2cccc(Cl)c2)n1`, the shift in melting temperature (ΔTm) turned out to be 2.74 °C in assay [1]; 2.3 °C in assay [2]; 0.78 °C in assay [3]; 6.75 °C in assay [4]; 0.51 °C in assay [5]; 2.26 °C in assay [6].
As to `CC(C)(C)OC(=O)CN1C(=O)c2c(OCC(=O)O)cccc2Oc2ccc(C(F)(F)F)cc21`, the ΔTm is 0.48 °C in assay [1]; 0.55 °C in assay [2]; 0.4 °C in assay [3]; 1.17 °C in assay [4]; 0.51 °C in assay [5]; -0.28 °C in assay [6].
Take `CN(C)[C@H]1CCc2nc(NC(=O)c3cccc(Cn4cc(-c5ccc(C#N)cc5)cn4)c3)sc2C1`: the ΔTm stood at 0.14 °C in assay [1]; 0.68 °C in assay [2]; 0.36 °C in assay [3]; 0.72 °C in assay [4]; 0.35 °C in assay [5]; 0.61 °C in assay [6].
For the molecule `O=C1Nc2nc(-c3c(O)cccc3OCC3CC3)cc([C@@H]3CCCNC3)c2CO1`, the thermal shift (ΔTm) in assay [1] is 0.61 °C; in assay [2], 2.37 °C; in assay [3], 2.04 °C; in assay [4] it was 1.54 °C; in assay [5] it was 1.1 °C; in assay [6], -0.03 °C.
For `CC1(C)CCC(CN2CCN(c3ccc(C(=O)NS(=O)(=O)c4ccc(NCC5CCOCC5)c([N+](=O)[O-])c4)c(Oc4cnc5[nH]ccc5c4)c3)CC2)=C(c2ccc(Cl)cc2)C1`, the shift in melting temperature (ΔTm) was -0.27 °C in assay [1]; 1.18 °C in assay [2]; -0.88 °C in assay [3]; -0.99 °C in assay [4]; 0.48 °C in assay [5]; 0.44 °C in assay [6].
In the case of `Cc1ccc(NC(=O)c2ccc(CN3CC[C@H](N(C)C)C3)c(C(F)(F)F)c2)cc1Nc1nccc(-c2cncnc2)n1`, the ΔTm in assay [1] stood at 17.6 °C; in assay [2], 0.7 °C; in assay [3] it was 0.73 °C; in assay [4], 0.08 °C; in assay [5] it was 0.9 °C; in assay [6], 0.26 °C.
`CNc1[nH]c(Nc2ccc(C(=O)N3CCOCC3)cc2OC)nc2ncc(Cl)c1-2`: the shift in melting temperature (ΔTm) in assay [1] is 0.1 °C; in assay [2], -0.26 °C; in assay [3], 4.5 °C; in assay [4], -1.11 °C; in assay [5], 0.86 °C; in assay [6], 1 °C.
Consider `CN1CCC(F)(Cn2cnc(-c3ccc(F)cn3)c2-c2ccnc3[nH]ccc23)CC1`, for which the ΔTm in assay [1] is 0.05 °C; in assay [2], 0.48 °C; in assay [3], 8.14 °C; in assay [4], -0.54 °C; in assay [5] it was 0.37 °C; in assay [6] it was -0.98 °C.
`CCN(C)C(=O)c1ccc2c(c1)NC(=O)/C2=C(\NC1CCN(C)CC1)c1ccccc1`: the ΔTm in assay [1] is -0.14 °C; in assay [2] it was 0.01 °C; in assay [3], 0.23 °C; in assay [4] it was 2.01 °C; in assay [5], 0.03 °C; in assay [6] it was -0.37 °C.
On to `O=C(O)c1ccc(CN2C[C@@H]3C[C@H]2CN3Cc2ccc(Oc3ccc(-c4ncco4)cc3)cc2)cc1`, for which the thermal shift (ΔTm) was 0.42 °C in assay [1]; 0.83 °C in assay [2]; 0.25 °C in assay [3]; -0.14 °C in assay [4]; 0.14 °C in assay [5]; -0.18 °C in assay [6].
Regarding `COc1cc2ncnc(N[C@H](C)c3ccccc3)c2cc1OC1CCN(S(C)(=O)=O)CC1`, the shift in melting temperature (ΔTm) turned out to be 1.29 °C in assay [1]; 0.54 °C in assay [2]; 0.38 °C in assay [3]; 0.09 °C in assay [4]; 0.1 °C in assay [5]; 0.05 °C in assay [6].
In the case of `Cc1cc2c(ncn2C2(C)CN(C(=O)c3ccn(CC4CCN([C@H]5C=CCCCC5)CC4)c3)C2)c(N)n1`, the ΔTm is 0.14 °C in assay [1]; 1.09 °C in assay [2]; -0.14 °C in assay [3]; -0.26 °C in assay [4]; 0.62 °C in assay [5]; -1 °C in assay [6].
`CC(=O)N1CCN([C@H]2CCC[C@@H](NC(=O)c3cc4c(F)ccc(C)c4[nH]3)C2)CC1`: the shift in melting temperature (ΔTm) in assay [1] is 0.29 °C; in assay [2] it was 0.89 °C; in assay [3], 0.05 °C; in assay [4], -0.56 °C; in assay [5], 0.42 °C; in assay [6] it was -0.61 °C.
Consider `N#CN1CC[C@@H](C(=O)Nc2nc3c(s2)CN(C(=O)CN=[N+]=[N-])CC3)C1`, for which the shift in melting temperature (ΔTm) in assay [1] is 0.86 °C; in assay [2], 0.33 °C; in assay [3], 0.49 °C; in assay [4] it was -0.33 °C; in assay [5], 0.62 °C; in assay [6], -0.54 °C.
Regarding `CN1CCN(c2ccc(Nc3ncc4cc5n(c4n3)C3(CCCCC3)CNC5=O)nc2)CC1`, the shift in melting temperature (ΔTm) in assay [1] was 0.17 °C; in assay [2], 0 °C; in assay [3], -0.03 °C; in assay [4], 0.02 °C; in assay [5], 0.18 °C; in assay [6] it was 0.38 °C.
Take `Cc1[nH]c2c(N3CCCCC3)c(-c3ccccc3)nn2c(=O)c1-c1ccc(O)cc1`: the ΔTm was 0.05 °C in assay [1]; 0.91 °C in assay [2]; 1.23 °C in assay [3]; -0.79 °C in assay [4]; 0.43 °C in assay [5]; -0.38 °C in assay [6].
As for `COCCN1CCN(CCn2ccc(Nc3ncc4c(n3)-c3c(nn(C)c3-c3ccccc3)C[C@H]4C)n2)CC1`, the ΔTm in assay [1] stood at 2.08 °C; in assay [2] it was 3.1 °C; in assay [3] it was 5.97 °C; in assay [4], 0.86 °C; in assay [5], 1.18 °C; in assay [6], 2.79 °C.
For the molecule `CN(C)C/C=C/C(=O)Nc1cc2c(Nc3ccc(F)c(Cl)c3)ncnc2cc1OC[C@@H]1CCCO1`, the shift in melting temperature (ΔTm) was 6.89 °C in assay [1]; -0.1 °C in assay [2]; 1.15 °C in assay [3]; 2.63 °C in assay [4]; -1.79 °C in assay [5]; 1.39 °C in assay [6].
Take `COC1(C#Cc2ccc(Cl)c(-c3ncc4c(n3)-c3sc(NC(C)=O)nc3CC4)c2)CCN(C)CC1`: the shift in melting temperature (ΔTm) in assay [1] was 0.87 °C; in assay [2], -0.1 °C; in assay [3], 1.14 °C; in assay [4] it was -0.95 °C; in assay [5], 0.03 °C; in assay [6], 0 °C.
Consider `O=C(Nc1cccc(C(F)(F)F)c1)c1cccc(-n2cc(-c3ccco3)nn2)c1`, for which the ΔTm in assay [1] is 0.46 °C; in assay [2], 0.62 °C; in assay [3] it was -5.13 °C; in assay [4] it was -7.24 °C; in assay [5], -10.6 °C; in assay [6], -2.64 °C.
Turning to `CCCCC/C=C/C=C1/C(=O)C=C[C@@H]1C/C=C\CCCC(=O)O`, the ΔTm in assay [1] is -2.05 °C; in assay [2], -0.61 °C; in assay [3] it was -0.75 °C; in assay [4], -0.25 °C; in assay [5], -0.53 °C; in assay [6], -1.52 °C.
With `O=C(CNCc1cc2ccccc2[nH]1)N[C@H]1CC[C@@H](c2nc3ccccc3[nH]2)CC1`, the ΔTm in assay [1] was 0.13 °C; in assay [2] it was 0.52 °C; in assay [3], 0.18 °C; in assay [4] it was -0.57 °C; in assay [5] it was 0.34 °C; in assay [6], -0.41 °C.
With `C=CC(=O)Nc1ccc(C(=O)Nc2[nH]nc3c2CN(C(=O)N[C@H](CN(C)C)c2ccccc2)C3(C)C)cc1`, the ΔTm came to 4.89 °C in assay [1]; 3.53 °C in assay [2]; 1.06 °C in assay [3]; 6.48 °C in assay [4]; 6.56 °C in assay [5]; 7.89 °C in assay [6].

For orientation: ΔTm means the change in melting temperature against a reference sample.
